Source: PubChem BioAssay
Most compounds without a hit are left out; they make up all but 1% or so of the library.
TcdB GH inh: TcdB glycohydrolase inhibition. TcdB glycohydrolase enzymatic assay, plate reader. inhibition, % at 9.99 µM. 0.24% of 350,000 active. AID 652162; in the data active = inhibition above about 10%
MazEF act: activators of E. coli MazEF toxin-antitoxin RNase | FAM/BHQ RNA-DNA oligo cleavage fluorescence, 5 h | AID 504720 | 0.32% of 350,000 active | P0AE70 | activation, % at 20 µM; in the data active = activation above about 50%
Target sequence (P0AE70 whole entry, looked up): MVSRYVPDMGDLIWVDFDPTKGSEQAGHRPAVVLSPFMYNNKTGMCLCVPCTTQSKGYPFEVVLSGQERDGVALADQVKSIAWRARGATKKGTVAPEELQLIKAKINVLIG
VHR inh abs: blocks human VHR1 dual specificity phosphatase | P51452 | recombinant VHR phosphatase, pNPP absorbance | inhibition, % at 13.3 µM | 0.52% of 290,000 active | AID 1654; in the data active = inhibition above about 50%
Target sequence (P51452 whole entry, looked up): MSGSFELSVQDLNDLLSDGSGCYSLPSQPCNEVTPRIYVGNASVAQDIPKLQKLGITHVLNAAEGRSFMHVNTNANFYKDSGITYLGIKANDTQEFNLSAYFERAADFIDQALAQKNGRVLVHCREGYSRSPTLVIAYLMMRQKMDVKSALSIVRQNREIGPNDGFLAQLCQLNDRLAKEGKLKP
FadD28 binding: inhibitors of Mycobacterium tuberculosis FadD28 bisubstrate binding. inhibition, % at 12.5 µM. FadD28 bisubstrate probe binding, fluorescence polarization. 0.22% of 360,000 active; in the data active = inhibition above about 8.5%, passing the limit was not always enough
Yp Topo-I inh: Y. pestis Topo-I inhibition via cleavage products. Y. pestis Topo-I cleavage product accumulation, plate reader. 0.064% of 360,000 active. activity, % at 10 µM. AID 504884; in the data active = activity above about 50%, passing the limit was not always enough
Mtb BioA inh: blocks M. tuberculosis BioA enzyme activity; inhibition, % at 9.99 µM; purified M. tuberculosis BioA enzyme, plate reader; AID 602481; 0.096% of 360,000 active; in the data active = inhibition above about 40%
Starred values were filed as active, the others as inactive; ? = inconclusive; . = not tested or not shown; + = active, no number.

SMILES	TcdB GH inh	MazEF act	VHR inh abs	FadD28 binding	Yp Topo-I inh	Mtb BioA inh
Cc1ccc(C)c(C(=O)CN2C(=O)C(=O)N(C3CCCC3)C2=O)c1	0	5	.	?	0	0
CCCN1CCN(C(=O)c2oc3c(Cl)cccc3c2C)CC1	0	-17	56*	0	-2	0
CC(C)NC(=O)N(C)C[C@@H]1Oc2ccc(NC(=O)CCC(F)(F)F)cc2C(=O)N([C@H](C)CO)C[C@H]1C	0	.	.	.	.	4
CN1CCN(C(=S)Nc2ccc([N+](=O)[O-])cc2)CC1	.	-5	1	-3	-9	17
CC(=O)Nc1ccc(N/C=C/C(=O)c2ccc(Cl)cc2)cc1	1	57*	8	0	-4	-1
COc1ccc(-n2c(O)c(/C=C3\C=Nc4ccccc43)c(=O)[nH]c2=O)cc1	1	304*	1	-3	-1	-1
COc1ccc(-n2ncc3c2CC(C)(C)CC3NC(=O)CCCN2CCCC2=O)cc1 (stereo not given)	0	1	57*	1	1	1
N#CC(C(=O)NCc1ccccc1)c1nc2ccccc2nc1N1CCCC1 (stereo not given)	.	+	14	-3	1	-4
CCC1CCCCN1CCCNC(=O)C1CCCN(S(=O)(=O)N2CC(C)CC(C)C2)C1 (stereo not given)	3	3	54*	-1	4	0
O=C(C[C@H]1CC[C@@H](NC(=O)CCN2CCCCC2)[C@H](CO)O1)Nc1ccccc1	-1	.	.	.	.	.
O=C(C1CCC1)N1CC2(C1)[C@H](c1ccccc1)[C@@H](CO)N2C(=O)CC1CC1	1	.	.	.	.	.
CC(C)Cc1nnc(NC(=O)CCC(=O)NCc2ccccc2Cl)s1	13*	-18	10	-2	3	.
CCc1cc2cc3c(cc2nc1SCC(=O)Nc1c[nH]c(=O)[nH]c1=O)OCO3	1	4	-3	-3	0	-1
C[C@@H]1CN([C@H](C)CO)C(=O)c2cc(NC(=O)CCC(F)(F)F)ccc2O[C@@H](C)CCCCO[C@@H]1CN(C)Cc1ccccc1	0	.	.	.	.	0
CCOc1ccc(-n2nc3ccc(NC(=O)c4ccc5c(c4)OCCO5)cc3n2)cc1	.	59*	12	-1	-13	.
CCOC(=O)[C@H]1[C@H]2COc3ccc(Br)cc3[C@H]2N2C(=O)CN(Cc3ccc(C)cc3)C(=O)[C@@]12C	0	161*	.	-3	32	-2
CCCCCCNC(=O)C(C#N)c1nc2ccccc2nc1N1CCCC1 (stereo not given)	.	370*	32	0	-6	-4
CCCCN1C2=C(C(=O)CCC2)C(c2ccc(Cl)c(Cl)c2)C2=C1c1ccccc1C2=O (stereo not given)	.	60*	3	-4	-11	0
O=C(N/N=C\c1cc(Cl)ccc1O)c1ccc(S(=O)(=O)N2CCCCC2)cc1	.	-163	64*	1	5	-1
O=C1NC(=O)N(Cc2ccccc2)C(=O)/C1=C\c1ccco1	-1	4	17	28*	-5	.
COc1ccc(NC(=O)Nc2cccc3c2O[C@H](CN(C)S(=O)(=O)c2ccccc2)[C@@H](C)CN([C@@H](C)CO)C3=O)cc1	0	.	.	.	.	-3
CCN(c1ccccc1)S(=O)(=O)c1ccc2c(c1)CC(C)N2C(=O)C1CC1 (stereo not given)	1	-3	-4	0	37	0
CN(C)[C@@H]1C(=O)C(C(=O)NCN2CCCC2)=C(O)[C@@]2(O)C(=O)C3=C(O)c4c(O)cccc4[C@@](C)(O)C3CC12 (stereo not given in full)	.	.	66*	.	.	.
O=C(NC[C@@H]1CC[C@@H]2[C@@H](CN2Cc2nccs2)O1)C1CCC1	0	.	.	.	.	.
O=C(Nc1ccc(-c2nc3ccccc3o2)cc1)c1cc(-n2cnnc2)ccc1Cl	.	-26	4	-4	29	-2
SMILES	TcdB GH inh	MazEF act	VHR inh abs	FadD28 binding	Yp Topo-I inh	Mtb BioA inh
C[C@H]1CN([C@@H](C)CO)C(=O)c2cccc(NS(=O)(=O)c3ccc(F)cc3)c2O[C@H]1CN(C)C(=O)Nc1cccc2ccccc12	0	.	.	.	.	-1
Nc1ccc(Sc2ccc(N)cc2)cc1	13*	6	.	3	-6	0
CC(C)(C)NC(=O)CN(C(=O)CCC(=O)Nc1nccs1)c1ccc(F)c(Cl)c1	0	0	53*	1	9	-1
Cc1cc2cc(C=C(C#N)C#N)c(Cl)nc2cc1C	0	53*	5	-1	-1	-4
O=CNc1ccc2c(c1)Cc1cc([N+](=O)[O-])ccc1-2	1	13	.	-3	-20	15
C[C@@H]1CCCCO[C@@H](CN(C)C(=O)Nc2ccc3c(c2)OCO3)[C@@H](C)CN([C@@H](C)CO)C(=O)c2cc(NC(=O)NC3CCCCC3)ccc2O1	0	.	.	.	.	.
O=C(C[C@H]1C[C@@H]2c3cc(NC(=O)c4cccnc4)ccc3O[C@@H]2[C@H](CO)O1)NCc1cccnc1	1	.	.	.	.	7
COc1cccc(-c2ccnc3[nH]n(-c4ccccc4)c(=O)c23)c1	1	4	51*	-4	-3	0
O=C(Nc1ccc([N+](=O)[O-])cc1)Nc1ccc(OC(F)F)c(Cl)c1	.	19	0	13*	-15	.
COc1ccccc1-c1cnc2c(c1)C(=O)N([C@@H](C)CO)C[C@@H](C)[C@H](CN(C)C(C)=O)O2	1	.	.	.	.	-5
Cc1cc(C)c2cc3c(N)c(C(=O)Nc4c(C)[nH]c(=O)[nH]c4=O)sc3nc2c1	.	155*	-2	-1	1	-2
CCCOc1ccc2oc(=O)c3c(c2c1)CCCN3C(=O)CN1CCN(C(=O)c2ccco2)CC1	.	.	13	.	.	.
CC(=O)NS(=O)(=O)c1ccc(N=c2ssc3c2-c2ccc(C)cc2NC3(C)C)cc1	.	-4	2	14*	3	.
O=C(C[C@@H]1CC[C@H]2[C@@H](COC[C@H](O)CN2Cc2cccc(Cl)c2)O1)Nc1nccs1	-4	.	.	.	.	4
Cc1noc(C)c1CC(=O)N1CCCC(C(=O)c2ccc(C(C)(C)C)cc2)C1 (stereo not given)	2	-12	18	-1	17	4
COc1ccc(CNC(=O)CN(C)S(=O)(=O)c2ccc(Cl)cc2)cc1	-1	0	-8	-3	6	-1
CC(=O)N1CC2(C1)[C@H](c1ccc(-c3ccc(F)cc3)cc1)[C@H](CO)N2C(C)=O	0	.	.	.	.	.
COc1cc(NC(=O)CCN2CCN(CCO)CC2)cc(OC)c1	-1	-1	9	-2	0	-2
O=C1OCC2OC(O)C(O)C(O)C2OC(=O)c2cc(O)c(O)c(O)c2-c2c(O)c(O)c3oc(=O)c4c(c(O)c(O)c5oc(=O)c2c3c54)-c2c1cc(O)c(O)c2O (stereo not given)	.	.	121*	.	.	.
Cc1c(C(=O)O)cccc1-c1ccc(/C=N/Nc2ccc(Br)cc2)o1	.	2	-11	17*	-6	57*
CC(C)CC#Cc1ccc2c(c1)O[C@H](CN(C)C(=O)C1CCCCC1)[C@@H](C)CN([C@@H](C)CO)S2(=O)=O	0	.	.	.	.	0
Cc1cccn2c(=O)c(/C=C(\C#N)C(=O)NCc3ccco3)c(N3CCCC(C)C3)nc12 (stereo not given)	1	6	55*	-3	1	0
C[C@H]1CN([C@@H](C)CO)C(=O)c2cc(C#CC3CC3)cnc2O[C@@H]1CN(C)C(=O)c1ccc(F)cc1	1	.	.	.	.	2
CCn1c(=O)cc(SCC(=O)NCc2ccccn2)c2ccccc21	.	-11	55*	-2	6	3
